Source: PubChem BioAssay (National Center for Advancing Translational Sciences (NCATS))
Shown are actives, neighbours in structure and some others; about 21% of the full set was active somewhere.
NS1 function inh = qHTS Assay for Inhibitors of Influenza NS1 Protein Function; Potency, µM (top dose mostly 46.1 µM); 0.4% of 270,000 active; AID 2326, 2010; calls by dose curve; also: actives are rising curves; nearly all actives have a fitted effect of over 50% in size
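Growth recovery, yeast-based: influenza A NS1 expressed in S. cerevisiae causes slow growth, and suppressors are detected by OD600. The parent strain without NS1 is used as positive control.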
Sm TGR inh = qHTS Assay for the Inhibitors of Schistosoma Mansoni Peroxiredoxins; Schistosoma mansoni thioredoxin glutathione reductase (TGR), Q962Y6; purified TGR, DTNB reduction, TNB absorbance 405 nm; Potency, µM (top dose mostly 114 µM), usual class: inhibitors; 3% of 360,000 active; AID 485364, 2010; also: nearly all actives have a fitted effect of over 60% in size
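TGR 20 nM + NADPH 100 uM (dispensed conc.), cpd preinc 15 min RT; start with NADPH (500 uM addition) then DTNB (15 mM addition). Kinetic TNB absorbance, 405 nm filter. Four-parameter Hill fit across titration.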
Pf growth 48h = Primary qHTS for delayed death inhibitors of the malarial parasite plastid, 48 hour incubation. P. falciparum luciferase growth in erythrocytes, 48 h. Potency, µM (series often up to 28.7 µM), usual class: inhibitors. 5.9% of 310,000 active
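Read-out is firefly luciferase luminescence from an integrated reporter in P. falciparum, so falling signal marks reduced parasite growth. Infected erythrocytes were at 2% hematocrit and 0.1% parasitemia (final) in Albumax-supplemented RPMI 1640.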
CHX counter = Cycloheximide Counterscreen for Small Molecule Inhibitors of Shiga Toxin. cell reporter, cycloheximide protein synthesis inhibition counterscreen. max response, %. 12% of 300,000 active. AID 2314, 2010; in the data active = max response mostly above about 13%, no sharp cut-off; inactive = mostly below about 14%; also: read at 38.3 µM for the half of the compounds with a filed dose
Shiga inhibitor = A qHTS for Small Molecule Inhibitors of Shiga Toxin. Vero cells, Shiga toxin protein synthesis inhibition reporter. inhibition, % at 38.7 µM. 9.2% of 290,000 active. AID 2315, 2010; in the data active = inhibition mostly above about 28%, no sharp cut-off; inactive = mostly below about 43%
Pf growth 96h = Primary qHTS for delayed death inhibitors of the malarial parasite plastid, 96 hour incubation. 6.9% of 320,000 active. P. falciparum luciferase reporter growth, 96 h. AID 504834, 2011. Potency, µM (doses to about 28.7 µM), usual class: inhibitors
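96 h incubation, 37 C, 5% CO2, of luciferase-reporter P. falciparum-infected RBCs (2% hematocrit, 0.05% parasitemia final) with test compounds; endpoint luminescence.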
Hits are given with their value; i = inactive; ? = inconclusive; nt = no result given. Unless noted, calls follow the shape of the dose curve; as a rule, active = well fitted curve in the direction sought with a large enough effect; inconclusive = small, poorly fitted or top-dose-only effect, or another doubt; inactive = no such curve, though single readings can be large; an effect the other way counts as inactive or inconclusive.

SMILES	NS1 function inh	Sm TGR inh	Pf growth 48h	CHX counter	Shiga inhibitor	Pf growth 96h
O=S1(=O)CCC(NC(=S)N2CCCCC2)C1 (stereo not drawn)	i	i	i	i	i	i
CSc1nc(-c2ccco2)nn1C(=O)c1ccco1	i	?	i	i	i	i
O=C(O)CCc1ccc(-c2ccc(Br)cc2)n1CC(=O)O	i	?	i	i	i	i
O=C(O)c1ccc(O)cc1O	nt	i	i	nt	nt	?
Cc1cc(C(=O)CSc2n[nH]c(N)n2)c(C)n1-c1cccc(F)c1	i	?	i	20.5	72.9	i
CN(CC(=O)Nc1ccc(Cl)c(C(F)(F)F)c1)C(=O)c1cn2ccccc2n1	nt	i	i	nt	nt	i
O=C(/C(=C/c1ccc(Cl)cc1)c1nc2ccccc2[nH]1)c1cccs1	i	?	1.7µM	62	i	nt
CCOc1ccc(S(=O)(=O)NCC(c2ccco2)S(=O)(=O)c2cccs2)cc1 (stereo not drawn)	nt	0.1µM	nt	nt	nt	nt
Cc1[nH]n(C(N)=S)c(=O)c1N=Nc1ccc([N+](=O)[O-])cc1Cl	i	i	i	14	i	i
Cc1onc(-c2ccccc2Cl)c1-c1nc(-c2ccccn2)no1	i	i	i	i	i	i
CCOC(=O)c1sc2ccccc2c1S(=O)(=O)NCc1ccc(F)cc1	nt	i	nt	nt	nt	nt
COc1ccc(C(=O)Nc2ccc3c(c2)CCCN3C(=O)c2cccs2)c(OC)c1	i	i	?	i	i	15µM
Cc1cccc2cc3ccc4ccccc4c3cc12	i	nt	nt	nt	nt	nt
CCCN1CCN(CCNC(=O)Nc2cc(OC)cc(OC)c2)CC1	nt	i	nt	nt	nt	nt
COc1ccc(C2c3ccc(O)cc3Oc3ncn4nc(-c5cccnc5)nc4c32)cc1OC (stereo not drawn)	i	i	5.2µM	i	i	4.1µM
COc1ccc(-c2nn(-c3ccccc3)cc2C(=O)O)cc1N	?	i	?	i	i	?
CC1=CC(C)(C)n2c(O)c(N=NC(N)=S)c3cccc1c32	i	i	i	i	i	i
Cc1ccc(O)c(C(=O)c2cnc3onc(-c4ccc(F)cc4)c3c2)c1	i	i	3.3µM	i	i	2.3µM
COC(=O)c1cc(NC(=O)c2cc(-c3ccc(C(F)(F)F)cc3)oc2C(F)(F)F)ccc1N1CCOCC1	?	i	2.08µM	i	i	1.47µM
C#CC(C)(C)NC(=O)c1ccc(-c2ccccc2F)cc1	i	i	i	30.1	63.7	i
CCCS(=O)(=O)c1c(S(=O)(=O)CCC)c2c(N)cccn2c1C(=O)c1ccc(F)cc1	?	22.4µM	10.4µM	i	i	i
Cc1ccc(C(=O)NNC(=O)C2CCN(S(=O)(=O)c3ccc(C)cc3)CC2)cc1	i	i	2.6µM	i	i	i
